# Compounds with a hit are over-represented: about 2.8% of the library has one in this group of screens.
# SENP7 inh – inhibitors of human SENP7 protease. recombinant SENP7, Z-RLRGG-aminoluciferin luminescence, 40 min. inhibition, % at 5 µM. 330,000 compounds, 1.5% hits. AID 434973;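 active means inhibition above about 50% at the single test dose, limit read from the data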;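 further: plate controls were DMSO with enzyme for no effect and no enzyme buffer wells for full effect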
# SENP6 inh – SENP6 protease inhibition. inhibition, % at 10 µM. 330,000 compounds, 1.8% hits. Recombinant SENP6 catalytic domain, aminoluciferin luminescence. Q9GZR1;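 active means inhibition above about 50% at the single tested dose, limit read from the data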;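 further: plate controls were DMSO wells with enzyme for no effect and DMSO wells lacking enzyme for full effect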
# Target sequence (Q9GZR1 628-1112 limits assumed): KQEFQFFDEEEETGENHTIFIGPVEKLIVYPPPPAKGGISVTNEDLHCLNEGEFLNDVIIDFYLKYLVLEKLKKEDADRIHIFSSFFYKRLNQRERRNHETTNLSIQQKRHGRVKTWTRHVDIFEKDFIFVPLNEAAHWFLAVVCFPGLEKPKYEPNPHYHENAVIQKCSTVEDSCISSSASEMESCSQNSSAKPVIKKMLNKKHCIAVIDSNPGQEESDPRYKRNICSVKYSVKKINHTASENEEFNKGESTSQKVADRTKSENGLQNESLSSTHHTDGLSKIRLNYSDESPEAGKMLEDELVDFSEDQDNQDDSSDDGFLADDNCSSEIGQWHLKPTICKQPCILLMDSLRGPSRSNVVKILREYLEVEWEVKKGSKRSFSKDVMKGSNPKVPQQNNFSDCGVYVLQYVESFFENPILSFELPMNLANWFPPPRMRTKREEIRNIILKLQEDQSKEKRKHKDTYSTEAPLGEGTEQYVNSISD
# SENP8 block-1 – blocks human SENP8 cleavage of Nedd8 substrate; Q96LD8; 360,000 compounds, 0.64% hits; inhibition, % at 20 µM; recombinant SENP8, Nedd8 substrate fluorescence; AID 602440; in the data active means inhibition mostly above about 40%, no sharp cut-off; inactive means mostly below about 27%
# Target sequence (Q96LD8 whole entry, looked up): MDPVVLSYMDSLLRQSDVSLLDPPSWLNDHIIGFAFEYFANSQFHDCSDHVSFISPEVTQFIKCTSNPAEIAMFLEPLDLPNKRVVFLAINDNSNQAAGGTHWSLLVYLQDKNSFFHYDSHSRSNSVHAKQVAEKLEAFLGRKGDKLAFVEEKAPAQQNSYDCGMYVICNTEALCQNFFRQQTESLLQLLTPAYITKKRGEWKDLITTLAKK
# SENP8 block-2 – blocks the human protease SENP8. Q96LD8. purified SENP8, Z-RLRGG-aminoluciferin cleavage, luminescence. inhibition, % at 10 µM. 330,000 compounds, 1.2% hits. AID 2540; in the data active means inhibition above about 50%
# HSP90 refold inh – inhibitors of HSP90 luciferase refolding in rabbit reticulocyte lysate; 290,000 compounds, 0.91% hits; inhibition, % at 5.6 µM; AID 1789; luciferase refolding luminescence, 3 h;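 active means inhibition above the screen-wide mean plus 3 SD, computed separately per campaign, cut at about 16% in these data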;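 further: 0% = DMSO wells and 100% = 60 µM geldanamycin wells; inhibitors lower the luminescence because luciferase stays unfolded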
# SENP8 confirm – human SENP8 inhibition, confirmed | 6,200 compounds, 40% hits | inhibition, % at 12.5 µM | shares compounds with SENP7 inh | Recombinant SENP8, Z-RLRGG-aminoluciferin luminescence, 60 min;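 active means mean inhibition across replicates above about 50%, limit read from the data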
# SENP6 confirm – human SENP6 inhibition, confirmed; shares compounds with SENP7 inh; recombinant SENP6, Z-RLRGG-aminoluciferin luminescence; inhibition, % at 12.5 µM; 6,200 compounds, 58% hits
# SENP7 conf – confirmation of human SENP7 protease inhibitors. AID 488917. inhibition, % at 12.5 µM. 6,200 compounds, 69% hits. recombinant SENP7, Z-RLRGG-aminoluciferin luminescence, 40 min. shares compounds with SENP7 inh
# Casp3 SENP sel – inhibits human caspase-3 in SENP selectivity test; inhibition, % at 12.5 µM; purified caspase-3, Z-DEVD-aminoluciferin luminescence, 60 min; shares compounds with SENP7 inh; 6,200 compounds, 60% hits;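 active means mean inhibition above about 50%, limit read from the data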;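 further: plate controls were enzyme with DMSO for no effect and wells without caspase-3 for full effect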
# SENP luc ctr – luminescence interference (SENP counter-screen); AID 488919; shares compounds with SENP7 inh; inhibition, % at 12.5 µM; Pre-incubated SENP8/Z-RLRGG-aminoluciferin, luciferase luminescence interference; 6,200 compounds, 39% hits;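 active means mean inhibition above about 50% when retested at one dose, limit read from the data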;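 further: plate controls were DMSO wells with completed reaction for no effect and substrate without enzyme for full effect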
# The depositor's hits bear a star; · = no result shown.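 How the source made its calls, unless noted: active means mean inhibition above about 50% in the one-dose retest (limit read from the data); inactive means the rest.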
SMILES,SENP7 inh,SENP6 inh,SENP8 block-1,SENP8 block-2,HSP90 refold inh,SENP8 confirm,SENP6 confirm,SENP7 conf,Casp3 SENP sel,SENP luc ctr
O=C(Nc1cccnc1)c1cc2cc(Br)ccc2o1,92.5*,91.4*,5.1,85.3*,-0.1,88.7*,88.1*,100.1*,90.6*,31.7
CC(C)c1nnc(NC(=O)c2ccc3c(c2)OCO3)s1,24.2,28.5,-3.4,17.7,6.6,·,·,·,·,·
Cc1nc2sc(-c3ccccc3)cc2c(=O)n1-n1cccc1,43.0,62.4*,-12.2,34.5,-1.0,6.9,17.1,42.6,32.0,2.3
Clc1ccccc1Nc1nc2ccccc2o1,99.7*,94.8*,4.4,95.2*,·,-4.3,99.8*,103.4*,98.0*,97.3*
N=c1oc2ccccc2cc1C(=O)Nc1ccccc1,92.6*,86.3*,17.5,89.0*,6.8,-5.4,55.6*,78.5*,46.7,5.6
CCC(=O)c1ccc(OC)c(OC)c1O,-9.3,-17.1,5.9,0.2,1.0,·,·,·,·,·
Cc1c(CBr)[n+](=O)c2c(n1[O-])C(Br)CCC2Br (stereo not given),-9.3,-1.5,-1.3,-2.7,5.1,·,·,·,·,·
COc1cccc(C(=O)/C=C/Nc2ccc(S(=O)(=O)Nc3onc(C)c3C)cc2)c1,58.4*,88.3*,-1.7,78.3*,-2.8,67.8*,66.9*,86.2*,68.5*,24.6
Oc1ccc(-c2csc(-c3cccnc3)n2)c(O)c1,55.2*,66.1*,-73.8,35.3,-4.8,44.4,41.9,82.0*,54.4*,58.0*
O=C(CC(Nc1ccc(F)cc1)C(=O)O)c1ccccc1 (stereo not given),74.4*,96.0*,-29.6,82.7*,-0.8,69.2*,82.5*,90.8*,83.4*,31.0
Nc1[nH]n(-c2ccccc2)c(=O)c1N=Nc1ccc2c(c1)OCCO2,92.9*,73.2*,36.4,84.4*,-2.8,42.6,93.7*,99.2*,82.8*,35.6
O=C(CN1C(=O)C2CC=CCC2C1=O)Nc1ccc(F)c(Cl)c1 (stereo not given),·,·,6.8,·,·,·,·,·,·,·
C#CCOCCOCCOCCNc1nc(N2CCN(C(=O)C(CCC(=O)O)n3cc(C(N)CC(C)C)nn3)CC2)nc(N2CCN(C(=O)C(Cc3cc4ccccc4[nH]3)n3cc(C(N)Cc4ccc(O)cc4)nn3)CC2)n1 (stereo not given),-5.2,0.1,17.1,-5.7,6.8,·,·,·,·,·
CCOC(=O)c1c(NC(=O)C2CCCCC2)sc2c1CCN(CC)C2,-14.6,-6.4,-9.1,-6.4,-2.6,·,·,·,·,·
COc1ccc(-c2csc(NC(=O)c3cccs3)c2C(=O)O)cc1OC,44.8,30.6,-18.9,60.1*,-4.0,3.9,71.9*,89.8*,74.7*,75.8*
COc1ccc(NC(=O)c2cnn(-c3ccccc3)c2C)cc1,89.7*,90.4*,9.9,80.5*,9.7,-8.2,81.7*,96.7*,91.8*,56.0*
Cc1ccc(NC(=O)CC2C(=O)NC3CCCCC3N2C(=O)c2ccc(F)cc2)cc1C (stereo not given),11.0,54.3*,7.0,2.8,-0.8,11.3,7.9,9.8,4.8,6.2
COCOc1ccc(/C=C2/Oc3cc(OCOC)cc(OCOC)c3C2=O)c(OCOC)c1,-6.9,-12.6,-232.8,3.9,·,·,·,·,·,·
COc1ncccc1-c1nnn(-c2ccc(C)cc2)n1,80.0*,78.5*,-11.7,69.9*,-0.6,78.4*,81.2*,96.3*,82.3*,79.1*
COCc1[nH][nH]c(=O)c1C=Nc1ccccc1,-10.6,-13.6,19.6,-3.0,-0.7,·,·,·,·,·
CSc1nsc(SC)c1NC(=O)N1CCCCC1,-8.4,-7.7,22.9,-5.1,3.7,·,·,·,·,·
Cc1ccc(C(=O)COC(=O)c2cccs2)cc1,93.6*,93.8*,10.7,86.5*,-3.6,92.9*,92.3*,99.1*,91.6*,88.5*
CCCCc1cc(=O)oc2cc(C)cc(OCC(=O)NCc3ccncc3)c12,2.4,12.8,-206.8,4.7,-1.5,·,·,·,·,·
COc1cc(C(=O)Nc2ccc(C)cn2)ccc1OCC(=O)N1CCOCC1,-3.2,-8.9,4.5,-4.6,·,·,·,·,·,·
Cc1cc(C(=O)OCC(=O)NCCN2C(=O)CSC2=O)ccc1[N+](=O)[O-],8.0,-2.3,6.7,1.1,·,·,·,·,·,·
SMILES,SENP7 inh,SENP6 inh,SENP8 block-1,SENP8 block-2,HSP90 refold inh,SENP8 confirm,SENP6 confirm,SENP7 conf,Casp3 SENP sel,SENP luc ctr
CC(C)(C)NC(=O)Cn1nnc(-c2cccs2)n1,1.4,-11.3,3.7,-0.2,-2.4,·,·,·,·,·
COc1ccc(C2CC(c3ccccc3)n3nnnc3N2)cc1 (stereo not given),-2.8,-3.6,31.0,-8.2,3.9,·,·,·,·,·
Cc1cccc(OCc2nnc(SCC(=O)N3c4ccccc4CCc4ccccc43)o2)c1,4.1,41.9,7.3,-6.4,3.7,·,·,·,·,·
CC(=Nc1ccccc1)c1sc2ccccc2c1O,75.7*,85.2*,-75.9,80.3*,-3.1,88.3*,88.5*,98.5*,76.9*,75.7*
Cc1ccc(-n2nc3ccc(N)cc3n2)c(C)c1,43.2,78.2*,-313.2,64.7*,1.2,3.5,19.8,29.3,11.5,11.9
CSc1nc(C)c(CCOC(=O)c2cccc(C)c2)c(=O)[nH]1,0.2,-8.0,33.4,-0.1,0.1,·,·,·,·,·
C/C(=N\NC(=O)c1ccccc1OCc1ccc(F)cc1)c1ccccn1,0.7,6.5,7.2,-5.5,·,·,·,·,·,·
Cc1cc(C(=O)CSc2nnc(-c3ccccc3)n2-c2ccccc2)c(C)n1-c1ncn[nH]1,2.6,-10.2,23.6,-5.6,-1.5,·,·,·,·,·
CC(=O)c1cnc2cc(-c3ccccc3)nn2c1C,-5.3,-11.6,-276.7,-15.5,-0.6,·,·,·,·,·
O=c1cc(-c2ccc(Br)cc2)[nH][nH]1,4.1,2.9,24.0,-7.7,12.1,·,·,·,·,·
C=CCN(CC=C)c1cnn(-c2nc3ccccc3[nH]2)c(=O)c1Cl,76.5*,86.6*,-226.4,58.0*,6.4,71.0*,76.6*,94.3*,91.2*,24.8
Cc1ccccc1C(=O)Oc1ccc2ccc(O)cc2c1,58.5*,72.9*,1.7,59.1*,-1.1,49.5,76.0*,84.5*,24.7,24.1
COc1ccc2c(c1)CCc1c-2n[nH]c1C(=O)NCCC(C)C,59.7*,48.2,9.3,56.2*,2.6,23.3,54.4*,85.3*,52.4*,10.2
O=C(N/N=C/c1cccs1)c1n[nH]c2c1CCC2,77.1*,79.5*,4.3,49.6,9.3,41.3,70.0*,89.1*,90.3*,51.1*
COc1ccc(-c2cc(-c3cc(C)ccc3O)[nH]n2)cc1,61.5*,72.2*,-0.8,56.0*,-1.5,75.2*,73.6*,87.8*,19.3,38.7
O=C(/C=C/Nc1ccc(S(=O)(=O)Nc2ncccn2)cc1)c1cccs1,5.2,4.9,-453.3,-3.4,1.6,·,·,·,·,·
